PNC assembly inh = inhibitors of perinucleolar compartment assembly; PC3M PTB-GFP, PNC prevalence imaging, 16 h; stronger effect = lower value; activity change (PNC), negative = inhibition, % at 10 µM; AID 2417; actives 3.1% (n = 140,000);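 active means readout at or below -70, meaning at least 70% loss of cells showing the perinucleolar compartment, a nuclear body marking cancer cells; inconclusive means readout between -30 and a set limit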
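Compounds are pinned in duplicate onto adhered PC3M cells stably expressing GFP-tagged PTB and incubated 16 h at 37 C. Cells are then fixed, nuclei stained with Hoechst, and PNC-positive cells counted.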
ALOX15B inhib = blocks human 15-lipoxygenase 2 activity. O15296. purified 15hLO-2, xylenol orange hydroperoxide absorbance. Potency, µM (highest dose often 57.1 µM), hits mostly inhibitors. actives 0.56% (n = 110,000). AID 881; further: nearly all actives have a fitted effect of over 60% in size
Target sequence (O15296 whole entry, looked up): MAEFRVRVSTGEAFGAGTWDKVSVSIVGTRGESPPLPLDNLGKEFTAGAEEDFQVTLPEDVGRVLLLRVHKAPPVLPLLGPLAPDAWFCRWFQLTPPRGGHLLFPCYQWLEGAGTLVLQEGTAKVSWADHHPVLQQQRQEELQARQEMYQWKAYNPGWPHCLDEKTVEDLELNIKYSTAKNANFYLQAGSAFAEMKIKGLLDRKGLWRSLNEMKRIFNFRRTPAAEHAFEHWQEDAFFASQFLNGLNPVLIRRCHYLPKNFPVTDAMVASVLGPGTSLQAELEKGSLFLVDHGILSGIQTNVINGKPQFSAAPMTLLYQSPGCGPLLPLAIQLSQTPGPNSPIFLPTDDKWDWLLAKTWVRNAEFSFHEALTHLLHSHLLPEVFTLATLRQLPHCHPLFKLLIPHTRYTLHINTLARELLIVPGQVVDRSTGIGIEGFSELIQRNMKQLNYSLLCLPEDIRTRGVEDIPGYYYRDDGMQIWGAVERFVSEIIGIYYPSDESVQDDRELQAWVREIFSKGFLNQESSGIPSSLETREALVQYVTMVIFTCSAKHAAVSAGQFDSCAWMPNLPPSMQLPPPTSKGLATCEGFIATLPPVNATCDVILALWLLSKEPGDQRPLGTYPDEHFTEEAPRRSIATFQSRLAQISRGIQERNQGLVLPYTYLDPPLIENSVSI
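Read-out: hydroperoxide product oxidises ferrous iron, measured as xylenol orange complex via the 573-to-405 nm absorbance ratio after 30 min. Reaction: 50 nM enzyme, 15 min compound preincubation, 45 uM arachidonic acid, 90 min RT, Hepes pH 7.5 with Triton X-100.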
ALOX12 inhib = 12-hLO (ALOX12) enzyme inhibition | P18054 | purified 12-hLO, xylenol orange hydroperoxide absorbance | Potency, µM (highest dose often 57.1 µM), usual class: inhibitors | actives 0.12% (n = 150,000) | AID 1452; further: nearly all actives have a fitted effect of over 55% in size
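Lipoxygenase turnover measured by absorbance at 573 and 405 nm after Fe-XO development. Human 12hLO 150 nM, arachidonate 40 uM, pH 7.0 Hepes buffer with detergent; 15 min compound preincubation, 30 min reaction.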
A number is an active result; - = inactive; ? = inconclusive; . = not tested or not shown; [ ] = dose if it differs, or a comment. Sampled rows, rich in hits. Any-hit rate of the full collection: about 3.1%. Unless noted, the call rests on the fitted dose curve; in most records, active means well fitted curve in the direction sought with a large enough effect; inconclusive means small, poorly fitted or top-dose-only effect, or another doubt; inactive means no such curve, though single readings can be large; an effect the other way counts as inactive or inconclusive.

SMILES	PNC assembly inh	ALOX15B inhib	ALOX12 inhib
Cc1c(Cl)cccc1NC(=O)CC1SCCNC1=O (centres undefined)	-	-	-
COC(=O)[C@@H]1C[C@H]2CC[C@H](O)C[C@H]2N1Cc1c(F)cccc1Cl	.	-	-
Cc1nnc(SCC(=O)Nc2ccc(Cl)cn2)s1	-119	.	-
O=C(CSCc1ccccc1)N1CCN(C(=O)c2ccco2)CC1	-100	.	-
O=c1[nH]c2ccc(Br)cc2c(-c2ccccc2)c1CN1CCOCC1	-90	-	-
CCCS(=O)(=O)N1CCN(Cc2ccccc2OCC)CC1	-85	-	-
COc1ccc(NC(=O)N2CCCC3(CCN(C(=O)c4c(C)noc4C)CC3)C2)cc1	.	-	-
COc1ccc(-n2nnnc2-c2ccccc2)cc1	-83	-	-
CC1(C)C(=O)C=C[C@]2(C)C1CC(=O)[C@]1(C)C2CC[C@@]2(C)C(c3ccoc3)OC(=O)C3O[C@@]321 (some centres undefined)	.	-	-
CC(C)c1ccc(NC(=S)NC2CCN(Cc3ccccc3)CC2)cc1	-	.	-
NNC(=O)CCc1ccc2ccc3ccccc3c2c1	.	-[11.4 µM]	-[11.4 µM]
CC(C)CNC(=O)c1cccc(NC(=O)c2ccc(Cl)c([N+](=O)[O-])c2)c1	-89	.	-
O=C(NCCc1ccncc1)Nc1ccccc1	-100	.	-
O=C1CC(c2cccnc2)c2cc3c(cc2N1)OCO3 (centres undefined)	-	.	-
COc1ccc(CCNC(=S)Nc2cc(C)ccc2C)cc1	-	25µM	7.9µM
O=C(N/N=C/c1cccnc1)c1ccc([N+](=O)[O-])cc1	-	-	-
O=C(NC1CC2CCC1C2)C1COc2ccccc2O1 (centres undefined)	-86	-	-
O=C(CS(=O)(=O)c1cn(Cc2ccc(Cl)cc2)c2ccccc12)N1CCCCC1	?	-	-
CN1CCN(c2ncc3nc(CCc4ccccc4)c(=O)n(C)c3n2)CC1	.	-	.
O=c1c(CCc2ccccc2)nc2cnc(Oc3cccc(Cl)c3)nc2n1C[C@H]1CCCO1	.	-	-
O=C(NN1C(=O)C2C3C=CC(C3)C2C1=O)c1ccncc1 (centres undefined)	-113	.	-
COc1cccc(C(=O)Nc2cccc(C(=O)NCC(C)C)c2)c1	?	.	-
Cc1ccc(-n2nnnc2SCC(=O)Nc2ccccc2-c2ccccc2)cc1C	-	.	-
O=C(O)c1cc(S(=O)(=O)Nc2ccc(O)cc2)ccc1Cl	.	.	-
Brc1cccc(CNCc2cccs2)c1	-89	.	-
SMILES	PNC assembly inh	ALOX15B inhib	ALOX12 inhib
C=C(CCC12O[C@H](C(=O)O)[C@@](O)(C(=O)O)[C@](C(=O)O)(O1)[C@H](OC(=O)/C=C/[C@@H](C)C[C@@H](C)CC)[C@H]2O)[C@@H](OC(C)=O)[C@H](C)Cc1ccccc1	.	-[0.0915 µM]	-[0.00818 µM]
CCC1=C2CC[C@H]3C(=O)N(c4ccccc4)C(=O)[C@H]3[C@H]2[C@@]2(Cc3ccccc3)C(=NCC3CC3)OC(=O)N2C1=O	.	-	-
O=C(c1ccco1)N1CCN(CC(O)Cn2c3ccccc3c3ccccc32)CC1 (centres undefined)	-87	-	-
COC(=O)C1=C(C)NC(C)=C(C(=O)OCCNCc2ccccc2)C1c1cccc([N+](=O)[O-])c1 (centres undefined)	.	-[0.0915 µM]	-[0.00818 µM]
CN1CCN(C(=O)CN(Cc2ccc(Cl)cc2)S(C)(=O)=O)CC1	?	-	-
CCOC(=O)c1c(-c2ccccc2)oc2ccc(O)c(CN3CCN(C)CC3)c12	-114	.	-
CC1CC[C@@]2(C(=O)O)CC[C@]3(C)C(=CCC4[C@@]5(C)CCC(O)C(C)(C)C5CC[C@@]43C)C2C1C (some centres undefined)	.	-	-
CCCc1nn(-c2cc(Cl)ccc2OC)c2c1C(=O)CCC2	-97	-	-
COc1ccccc1CN1CCC2(CC1)CCN(C(=O)c1cc(C(F)(F)F)cc(C(F)(F)F)c1)CC2	.	-	-
O=C(CS(=O)(=O)c1cn(Cc2ccc(F)cc2)c2ccccc12)N1CCCCC1	-100	.	-
COC(=O)N1CCC2(CCN(Cc3ccc(C#N)cc3)CC2)CC1	.	-	-
O=S(=O)(c1ccc2c(c1)OCCO2)N1CCN(c2cccc(Cl)c2)CC1	-	-[2.29 µM]	-
Cc1nc(NCCCO)c(C#N)c2c1COC(C)(C)C2	-122	-	-
CCCC(C)C(=O)Nc1ccncc1 (centres undefined)	-100	.	-
CN(C)C[C@H]1CCC[C@@H](CN(C)C)C1=O	.	-[11.4 µM]	-[11.4 µM]
Cc1cccc(C(C)C)c1NC(=O)COC(=O)c1cccc(S(=O)(=O)N2CCc3ccccc3C2)c1	?	.	-
Cc1cc2occ(CC(=O)Nc3nnc(C4CC4)s3)c2cc1C	-	-	-
Cn1c(CCN2CCCCC2)nc2cc(NS(=O)(=O)c3ccc(Cl)cc3)ccc21	-93	-	?
Cc1ccccc1-n1cnc2cc(NCc3cccs3)ccc21	-	-	-
O=C(Nc1ccc(OC(F)F)c(Cl)c1)Nc1ccc2c(c1)OCO2	-87	-[2.29 µM]	-
O=c1[nH]c2ccc(Br)cc2c(-c2ccccc2)c1N1CCOCC1	-	-	-
Fc1ccc(Nc2nc(Oc3ccc4c(c3)OCO4)nc(N3CCOCC3)n2)c(F)c1	-95	-	-
CC(C)NC(=O)N1CCC2(CC1)CCN(C(=O)c1cnccn1)CC2	.	-	-
CC(C)C(=O)c1cn(CC(=O)NCc2ccc3c(c2)OCO3)c2ccccc12	-	.	-
COc1ccccc1CN1CCC2(CC1)CCN(C(=O)c1cccc(F)c1)CC2	.	-	-
SMILES	PNC assembly inh	ALOX15B inhib	ALOX12 inhib
CCOC(=O)C1Oc2ccccc2C(c2ccccc2)=C1C(C)=O (centres undefined)	.	-[0.0915 µM]	-[0.00818 µM]
N#CCCn1c(=O)c(-c2ccccc2)nc2cnc(N3CCNCC3)nc21	.	-	-
CCCCCCN(C(=O)CCCCCN1C(=O)NC(c2ccc(-c3ccccc3)cc2)C(C(=O)OCc2ccccc2)=C1C)C(C(=O)NCCCC)c1ccc(OCC(=O)O)c(C(=O)O)c1 (centres undefined)	.	?	-
C[N+](C)(C)c1ccc([C@H](N)C(=O)O)cc1	.	-[11.4 µM]	-[11.4 µM]
CC1O[C@@H](O[C@@H]2C(O)C[C@H](O[C@@H]3C(O)C[C@@H](OC4CC[C@@]5(C)C6CC(O)[C@@]7(C)C(C8=CC(=O)OC8)CC[C@@]7(O)C6CC[C@@H]5C4)OC3C)OC2C)CC(O)[C@H]1O (some centres undefined)	.	-	-
Cn1c(=O)c2sccc2n2c(CCCC(=O)NCc3ccc4c(c3)OCO4)nnc12	-100	-	-
CC(C)CN1CCC2(CC1)CCN(C(=O)c1csnn1)CC2	.	-	-
CN1/C(=C\C(=S)NC(=O)c2ccc([N+](=O)[O-])cc2)C(C)(C)c2ccccc21	-	.	-
O=C(COc1ccc(Cl)cc1Cl)NC(=S)N1CCCc2ccccc21	-	?	-
CCCCC(=O)Oc1ccccc1C(=O)O	.	-	-
O=C(Nc1ccc2ccccc2c1)c1cccnc1	-	-	-
O=C(O)CC[C@@]1(c2ccccc2)NC(=O)NC1=O	.	-[11.4 µM]	-[11.4 µM]
Cc1ccc2c(c1)C(c1ccc(F)cc1)N(C(=O)c1cc3ccccc3oc1=O)CC(=O)N2 (centres undefined)	-89	.	-
CCCCCCCCCCC(C)(C)C(=O)Nc1c(OC)cc(OC)cc1OC	.	-	-
NCCN	.	-	-
